Laboratory results taken from PMC7862700, “An all-to-all approach to the identification of sequence-specific readers for epigenetic DNA modifications on cytosine”.

What was measured:
Assay in all cases: DAPPL (digital affinity profiling via proximity ligation, sequencing); 10 mM Tris-HCl pH 7.5, 50 mM NaCl, 1 mM DTT, 4% glycerol, room temperature, 30 min; GST-TFs on glutathione beads, 16-mer random dsDNA library, 0.1% formaldehyde crosslink after washing; high values mean tight binding
FLI1 = biological target: T1, FLI1 (Homo sapiens, UniProt Q01543 1-452); conditions: protein: recombinant; tags: N-terminal GST; dsDNA, one strand shown
T1 sequence: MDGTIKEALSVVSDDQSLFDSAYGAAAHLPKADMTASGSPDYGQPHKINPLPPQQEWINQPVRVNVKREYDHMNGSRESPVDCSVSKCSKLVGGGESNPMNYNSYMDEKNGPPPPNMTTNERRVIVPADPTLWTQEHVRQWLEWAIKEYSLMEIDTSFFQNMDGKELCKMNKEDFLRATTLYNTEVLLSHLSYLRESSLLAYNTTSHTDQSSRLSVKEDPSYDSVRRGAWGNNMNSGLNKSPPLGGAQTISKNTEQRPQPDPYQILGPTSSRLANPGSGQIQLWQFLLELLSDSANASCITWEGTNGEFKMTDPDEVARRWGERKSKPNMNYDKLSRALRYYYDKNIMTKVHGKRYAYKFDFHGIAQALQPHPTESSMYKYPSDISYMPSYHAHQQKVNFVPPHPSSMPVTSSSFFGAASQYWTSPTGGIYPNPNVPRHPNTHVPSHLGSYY
Procedure, shortened: (§1)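 Human transcription factors were made in yeast as GST fusions, captured on glutathione beads and barcoded with DNA. With a tag-only sample included, the pool was incubated with 200 nmole of a random double-stranded 16-mer DNA library in Tris/NaCl/DTT/glycerol buffer at room temperature for 30 min, then crosslinked with 0.1% formaldehyde after washing, ligated by proximity, amplified and sequenced. For binding signal, each hexamer's read frequency for a factor is divided by its frequency for the tag-only sample.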

ELK1 = biological target: T2, ELK1 (Homo sapiens, UniProt P19419 1-428); conditions: protein: recombinant; tags: N-terminal GST; dsDNA, one strand shown
T2 sequence: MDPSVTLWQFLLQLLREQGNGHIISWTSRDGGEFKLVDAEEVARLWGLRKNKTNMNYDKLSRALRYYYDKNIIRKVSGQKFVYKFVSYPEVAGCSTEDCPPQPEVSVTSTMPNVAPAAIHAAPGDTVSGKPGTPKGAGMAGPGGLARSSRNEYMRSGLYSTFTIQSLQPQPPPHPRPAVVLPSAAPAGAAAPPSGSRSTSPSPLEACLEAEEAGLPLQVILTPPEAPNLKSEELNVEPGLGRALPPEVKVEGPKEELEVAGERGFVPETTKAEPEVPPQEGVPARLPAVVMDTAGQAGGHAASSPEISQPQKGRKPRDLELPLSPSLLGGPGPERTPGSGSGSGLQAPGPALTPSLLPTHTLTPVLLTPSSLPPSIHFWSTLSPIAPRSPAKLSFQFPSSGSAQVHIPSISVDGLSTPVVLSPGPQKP
Procedure, shortened: as §1

GABPA = biological target: T3, GABPA (Homo sapiens, UniProt Q06546 1-454); conditions: protein: recombinant; tags: N-terminal GST; dsDNA, one strand shown
T3 sequence: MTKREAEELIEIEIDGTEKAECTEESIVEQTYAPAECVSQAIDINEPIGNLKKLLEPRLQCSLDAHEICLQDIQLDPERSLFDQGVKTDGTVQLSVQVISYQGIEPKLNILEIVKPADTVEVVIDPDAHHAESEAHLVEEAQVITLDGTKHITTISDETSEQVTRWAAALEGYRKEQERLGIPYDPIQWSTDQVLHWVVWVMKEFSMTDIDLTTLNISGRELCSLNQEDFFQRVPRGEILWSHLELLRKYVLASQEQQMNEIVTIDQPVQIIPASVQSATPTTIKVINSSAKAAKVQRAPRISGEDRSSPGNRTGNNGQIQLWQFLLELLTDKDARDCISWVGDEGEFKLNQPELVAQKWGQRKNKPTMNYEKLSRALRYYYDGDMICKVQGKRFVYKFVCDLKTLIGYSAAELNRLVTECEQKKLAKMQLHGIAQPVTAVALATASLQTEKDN
Procedure, shortened: as §1

ERG = biological target: T4, ERG (Homo sapiens, UniProt P11308 1-479); conditions: protein: recombinant; tags: N-terminal GST; dsDNA, one strand shown
T4 sequence: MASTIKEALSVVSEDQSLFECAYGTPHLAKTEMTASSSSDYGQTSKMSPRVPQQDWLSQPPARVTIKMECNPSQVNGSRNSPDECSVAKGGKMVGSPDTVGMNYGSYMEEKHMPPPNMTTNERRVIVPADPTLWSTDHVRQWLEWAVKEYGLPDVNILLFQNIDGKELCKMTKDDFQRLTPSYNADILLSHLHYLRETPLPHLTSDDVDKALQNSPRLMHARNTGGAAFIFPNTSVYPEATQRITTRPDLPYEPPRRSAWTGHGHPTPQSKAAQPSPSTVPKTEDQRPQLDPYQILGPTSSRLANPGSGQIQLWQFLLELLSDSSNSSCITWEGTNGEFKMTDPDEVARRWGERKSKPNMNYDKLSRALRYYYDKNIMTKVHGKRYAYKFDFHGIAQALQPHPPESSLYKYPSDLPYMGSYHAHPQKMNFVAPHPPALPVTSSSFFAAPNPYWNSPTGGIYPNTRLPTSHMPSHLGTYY
Procedure, shortened: as §1

ELF1 = ELF1 (Homo sapiens, UniProt P32519 1-619); conditions: protein: recombinant; tags: N-terminal GST; dsDNA, one strand shown
Chain of ELF1 (P32519 whole entry): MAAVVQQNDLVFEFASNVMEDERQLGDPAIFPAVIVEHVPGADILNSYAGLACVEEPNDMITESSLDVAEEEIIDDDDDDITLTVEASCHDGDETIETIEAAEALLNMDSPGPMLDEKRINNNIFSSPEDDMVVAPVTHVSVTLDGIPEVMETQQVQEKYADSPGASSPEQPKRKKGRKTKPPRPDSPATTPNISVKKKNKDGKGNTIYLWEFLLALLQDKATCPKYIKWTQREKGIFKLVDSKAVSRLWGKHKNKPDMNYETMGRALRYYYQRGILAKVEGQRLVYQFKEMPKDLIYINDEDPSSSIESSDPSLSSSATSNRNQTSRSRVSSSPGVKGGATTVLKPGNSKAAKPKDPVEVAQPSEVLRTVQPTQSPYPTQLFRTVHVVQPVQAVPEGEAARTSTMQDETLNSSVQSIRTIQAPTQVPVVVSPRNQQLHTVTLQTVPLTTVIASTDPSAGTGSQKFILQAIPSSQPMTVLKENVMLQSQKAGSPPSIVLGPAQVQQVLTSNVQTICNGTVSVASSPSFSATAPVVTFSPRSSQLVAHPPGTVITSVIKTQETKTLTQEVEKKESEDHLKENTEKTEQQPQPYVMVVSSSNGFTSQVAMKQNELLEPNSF
Procedure, shortened: as §1

EHF = biological target: T5, EHF (Homo sapiens, UniProt Q9NZC4 1-300); conditions: protein: recombinant; tags: N-terminal GST; dsDNA, one strand shown
T5 sequence: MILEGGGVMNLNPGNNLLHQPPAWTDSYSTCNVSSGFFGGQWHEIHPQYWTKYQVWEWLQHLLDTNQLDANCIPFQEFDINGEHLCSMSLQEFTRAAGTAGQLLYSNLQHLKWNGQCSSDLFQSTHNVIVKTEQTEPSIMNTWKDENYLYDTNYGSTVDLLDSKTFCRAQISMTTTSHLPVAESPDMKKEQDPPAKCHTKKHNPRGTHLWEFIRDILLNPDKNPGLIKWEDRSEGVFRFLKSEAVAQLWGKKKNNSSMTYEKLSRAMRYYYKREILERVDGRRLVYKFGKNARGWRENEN
Procedure, shortened: as §1

SPI1 = SPI1 (Homo sapiens, UniProt P17947 1-270); conditions: protein: recombinant; tags: N-terminal GST; dsDNA, one strand shown
Procedure, shortened: as §1

SPIB = SPIB (Homo sapiens, UniProt Q01892 1-262); conditions: protein: recombinant; tags: N-terminal GST; dsDNA, one strand shown
Chain of SPIB (Q01892 whole entry): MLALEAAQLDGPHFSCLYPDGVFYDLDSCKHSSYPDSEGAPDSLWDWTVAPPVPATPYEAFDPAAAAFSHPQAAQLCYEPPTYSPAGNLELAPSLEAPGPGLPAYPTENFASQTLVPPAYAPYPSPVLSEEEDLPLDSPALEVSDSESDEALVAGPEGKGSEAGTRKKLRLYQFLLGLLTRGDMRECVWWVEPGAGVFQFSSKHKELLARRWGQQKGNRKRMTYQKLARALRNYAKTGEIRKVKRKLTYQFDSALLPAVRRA
Procedure, shortened: as §1

ELK3 = biological target: T6, ELK3 (Homo sapiens, UniProt P41970 1-407); conditions: protein: recombinant; tags: N-terminal GST; dsDNA, one strand shown
T6 sequence: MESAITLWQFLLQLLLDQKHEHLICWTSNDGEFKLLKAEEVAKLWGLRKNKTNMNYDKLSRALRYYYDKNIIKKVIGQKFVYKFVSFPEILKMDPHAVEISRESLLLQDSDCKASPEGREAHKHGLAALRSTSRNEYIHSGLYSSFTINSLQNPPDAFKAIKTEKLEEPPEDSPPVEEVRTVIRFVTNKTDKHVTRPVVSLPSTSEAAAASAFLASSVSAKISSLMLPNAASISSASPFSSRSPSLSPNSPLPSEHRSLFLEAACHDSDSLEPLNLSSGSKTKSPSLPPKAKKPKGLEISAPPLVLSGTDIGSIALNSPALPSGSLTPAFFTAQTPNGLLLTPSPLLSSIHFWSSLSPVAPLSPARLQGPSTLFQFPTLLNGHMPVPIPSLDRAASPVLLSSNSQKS
Procedure, shortened: as §1

FEV = biological target: T7, FEV (Homo sapiens, UniProt Q99581 1-238); conditions: protein: recombinant; tags: N-terminal GST; dsDNA, one strand shown
T7 sequence: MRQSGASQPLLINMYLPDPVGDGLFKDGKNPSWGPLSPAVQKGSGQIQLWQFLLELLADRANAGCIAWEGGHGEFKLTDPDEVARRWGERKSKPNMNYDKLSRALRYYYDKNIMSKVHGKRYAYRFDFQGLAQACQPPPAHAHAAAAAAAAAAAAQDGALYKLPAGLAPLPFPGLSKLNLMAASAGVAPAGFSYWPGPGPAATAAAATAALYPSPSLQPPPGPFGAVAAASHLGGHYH
Procedure, shortened: as §1

ETV5 = ETV5 (Homo sapiens, UniProt P41161 1-510); conditions: protein: recombinant; tags: N-terminal GST; dsDNA, one strand shown
Chain of ETV5 (P41161 whole entry): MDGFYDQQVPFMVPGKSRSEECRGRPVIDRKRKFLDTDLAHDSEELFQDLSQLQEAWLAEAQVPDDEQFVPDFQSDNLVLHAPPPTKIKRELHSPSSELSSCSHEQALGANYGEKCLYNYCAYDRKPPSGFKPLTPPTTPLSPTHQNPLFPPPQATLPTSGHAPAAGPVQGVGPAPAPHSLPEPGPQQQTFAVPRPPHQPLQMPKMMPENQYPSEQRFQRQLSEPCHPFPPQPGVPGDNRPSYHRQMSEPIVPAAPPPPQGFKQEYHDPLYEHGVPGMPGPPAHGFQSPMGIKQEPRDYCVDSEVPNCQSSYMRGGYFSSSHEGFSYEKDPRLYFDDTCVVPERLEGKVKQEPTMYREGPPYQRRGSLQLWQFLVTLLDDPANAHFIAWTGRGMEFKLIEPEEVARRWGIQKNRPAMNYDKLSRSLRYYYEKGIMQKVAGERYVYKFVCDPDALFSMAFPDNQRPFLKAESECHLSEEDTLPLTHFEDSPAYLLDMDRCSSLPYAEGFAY
Procedure, shortened: as §1

HSF1 = HSF1 (Homo sapiens, UniProt Q00613 1-529); conditions: protein: recombinant; tags: N-terminal GST; chain copies: 3; dsDNA, one strand shown
Chain of HSF1 (Q00613 whole entry): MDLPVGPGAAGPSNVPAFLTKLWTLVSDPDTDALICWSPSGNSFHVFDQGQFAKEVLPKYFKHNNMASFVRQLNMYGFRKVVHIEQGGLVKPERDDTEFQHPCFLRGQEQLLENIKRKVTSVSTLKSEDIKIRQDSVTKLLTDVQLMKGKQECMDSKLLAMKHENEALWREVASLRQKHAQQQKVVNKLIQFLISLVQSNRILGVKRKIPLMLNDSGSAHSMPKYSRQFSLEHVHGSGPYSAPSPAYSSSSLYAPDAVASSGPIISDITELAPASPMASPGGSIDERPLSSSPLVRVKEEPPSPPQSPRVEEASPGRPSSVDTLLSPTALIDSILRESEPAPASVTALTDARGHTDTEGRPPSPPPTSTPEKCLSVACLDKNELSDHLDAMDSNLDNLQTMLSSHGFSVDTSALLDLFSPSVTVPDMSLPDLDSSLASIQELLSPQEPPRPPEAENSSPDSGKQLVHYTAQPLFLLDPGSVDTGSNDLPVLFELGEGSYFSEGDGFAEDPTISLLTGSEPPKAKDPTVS
Procedure, shortened: as §1

SPIC = biological target: T8, SPIC (Homo sapiens, UniProt Q8N5J4 1-248); conditions: protein: recombinant; tags: N-terminal GST; dsDNA, one strand shown
T8 sequence: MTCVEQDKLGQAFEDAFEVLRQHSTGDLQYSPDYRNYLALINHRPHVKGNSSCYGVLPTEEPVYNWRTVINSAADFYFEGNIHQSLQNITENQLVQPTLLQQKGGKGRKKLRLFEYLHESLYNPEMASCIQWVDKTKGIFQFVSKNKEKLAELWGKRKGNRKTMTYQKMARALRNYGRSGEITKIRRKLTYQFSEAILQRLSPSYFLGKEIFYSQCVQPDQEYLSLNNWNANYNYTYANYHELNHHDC
Procedure, shortened: as §1

ELF4 = ELF4 (Homo sapiens, UniProt Q99607 1-663); conditions: protein: recombinant; tags: N-terminal GST; dsDNA, one strand shown
Chain of ELF4 (Q99607 whole entry): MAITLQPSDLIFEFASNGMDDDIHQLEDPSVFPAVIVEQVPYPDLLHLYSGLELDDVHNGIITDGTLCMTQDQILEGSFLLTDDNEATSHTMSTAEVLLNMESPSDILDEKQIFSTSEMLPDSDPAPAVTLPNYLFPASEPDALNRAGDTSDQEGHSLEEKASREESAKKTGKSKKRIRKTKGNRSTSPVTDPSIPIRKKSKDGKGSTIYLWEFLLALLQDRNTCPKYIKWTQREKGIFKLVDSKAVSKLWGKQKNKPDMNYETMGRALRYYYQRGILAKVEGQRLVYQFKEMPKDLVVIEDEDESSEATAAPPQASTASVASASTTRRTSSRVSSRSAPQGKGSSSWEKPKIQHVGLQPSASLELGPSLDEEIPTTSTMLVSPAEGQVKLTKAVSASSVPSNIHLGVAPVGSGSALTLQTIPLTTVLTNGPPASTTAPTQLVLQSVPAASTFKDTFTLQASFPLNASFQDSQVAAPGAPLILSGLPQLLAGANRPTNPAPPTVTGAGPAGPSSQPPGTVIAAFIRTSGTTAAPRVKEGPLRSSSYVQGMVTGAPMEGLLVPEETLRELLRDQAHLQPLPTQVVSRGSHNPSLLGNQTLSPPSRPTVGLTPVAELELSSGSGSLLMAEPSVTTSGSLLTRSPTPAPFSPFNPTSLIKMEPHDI
Procedure, shortened: as §1

ELK4 = biological target: T9, ELK4 (Homo sapiens, UniProt P28324-2 1-405); conditions: protein: recombinant; tags: N-terminal GST; dsDNA, one strand shown
T9 sequence: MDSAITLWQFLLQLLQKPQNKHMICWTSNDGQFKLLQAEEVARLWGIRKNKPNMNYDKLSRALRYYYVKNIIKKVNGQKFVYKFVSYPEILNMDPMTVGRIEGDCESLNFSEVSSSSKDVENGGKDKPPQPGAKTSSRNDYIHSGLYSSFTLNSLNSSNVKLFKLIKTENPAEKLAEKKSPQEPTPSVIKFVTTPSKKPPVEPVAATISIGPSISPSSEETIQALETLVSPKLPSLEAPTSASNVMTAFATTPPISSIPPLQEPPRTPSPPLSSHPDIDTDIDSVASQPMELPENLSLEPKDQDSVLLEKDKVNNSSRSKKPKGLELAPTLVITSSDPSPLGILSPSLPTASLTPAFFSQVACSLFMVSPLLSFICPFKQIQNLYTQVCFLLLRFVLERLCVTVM
Procedure, shortened: as §1

ETV2 = biological target: T10, ETV2 (Homo sapiens, UniProt O00321 1-342); conditions: protein: recombinant; tags: N-terminal GST; dsDNA, one strand shown
T10 sequence: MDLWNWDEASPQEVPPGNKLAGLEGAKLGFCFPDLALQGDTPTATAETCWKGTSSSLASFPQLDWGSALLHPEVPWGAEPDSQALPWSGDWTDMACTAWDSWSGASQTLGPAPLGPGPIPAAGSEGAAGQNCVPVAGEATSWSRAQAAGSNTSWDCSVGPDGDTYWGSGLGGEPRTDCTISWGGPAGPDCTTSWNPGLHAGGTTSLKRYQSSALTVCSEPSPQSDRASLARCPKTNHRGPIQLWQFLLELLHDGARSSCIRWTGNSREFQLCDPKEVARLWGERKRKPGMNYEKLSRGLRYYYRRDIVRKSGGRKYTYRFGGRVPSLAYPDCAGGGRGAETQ
Procedure, shortened: as §1

ELF3 = biological target: T11, ELF3 (Homo sapiens, UniProt P78545 1-371); conditions: protein: recombinant; tags: N-terminal GST; dsDNA, one strand shown
T11 sequence: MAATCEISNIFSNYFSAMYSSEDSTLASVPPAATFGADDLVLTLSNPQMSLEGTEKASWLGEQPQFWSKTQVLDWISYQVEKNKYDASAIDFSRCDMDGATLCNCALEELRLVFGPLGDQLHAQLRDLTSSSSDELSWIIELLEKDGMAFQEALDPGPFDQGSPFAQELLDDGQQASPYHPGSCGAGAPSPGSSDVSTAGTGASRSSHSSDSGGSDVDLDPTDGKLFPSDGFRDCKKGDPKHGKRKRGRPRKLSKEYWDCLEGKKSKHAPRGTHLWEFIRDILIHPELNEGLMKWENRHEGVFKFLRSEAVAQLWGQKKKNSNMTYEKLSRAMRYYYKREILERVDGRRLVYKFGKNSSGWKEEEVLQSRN
Procedure, shortened: as §1

CRX = CRX (Homo sapiens, UniProt O43186 1-299); conditions: protein: recombinant; tags: N-terminal GST; dsDNA, one strand shown
Chain of CRX (O43186 whole entry): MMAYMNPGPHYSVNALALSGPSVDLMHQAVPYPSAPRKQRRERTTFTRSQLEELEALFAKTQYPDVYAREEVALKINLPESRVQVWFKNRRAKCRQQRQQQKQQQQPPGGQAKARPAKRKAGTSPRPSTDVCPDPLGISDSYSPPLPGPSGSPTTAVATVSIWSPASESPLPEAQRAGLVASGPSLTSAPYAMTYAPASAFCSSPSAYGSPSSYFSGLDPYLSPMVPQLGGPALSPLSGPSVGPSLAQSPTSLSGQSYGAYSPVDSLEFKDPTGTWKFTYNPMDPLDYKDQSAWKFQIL
Procedure, shortened: as §1

ETV1 = ETV1 (Homo sapiens, UniProt P50549 1-477); conditions: protein: recombinant; tags: N-terminal GST; dsDNA, one strand shown
Chain of ETV1 (P50549 whole entry): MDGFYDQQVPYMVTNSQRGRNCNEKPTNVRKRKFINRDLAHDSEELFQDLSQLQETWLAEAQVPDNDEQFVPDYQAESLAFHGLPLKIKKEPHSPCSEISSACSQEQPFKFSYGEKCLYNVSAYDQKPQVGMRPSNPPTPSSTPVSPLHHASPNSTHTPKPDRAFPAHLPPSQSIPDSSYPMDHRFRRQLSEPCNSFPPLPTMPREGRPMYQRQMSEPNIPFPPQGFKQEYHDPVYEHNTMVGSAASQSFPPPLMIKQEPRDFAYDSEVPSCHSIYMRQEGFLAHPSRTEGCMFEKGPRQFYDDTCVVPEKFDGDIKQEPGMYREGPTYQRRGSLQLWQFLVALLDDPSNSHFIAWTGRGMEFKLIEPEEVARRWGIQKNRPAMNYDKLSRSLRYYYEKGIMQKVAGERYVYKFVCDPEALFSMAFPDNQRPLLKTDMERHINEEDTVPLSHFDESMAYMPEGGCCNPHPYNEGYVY
Procedure, shortened: as §1

## TGACCC
FLI1
  binding signal: 1.34 fold enrichment (6-mer frequency, TF over GST control)
ELK1
  binding signal: 1.29 fold enrichment (6-mer frequency, TF over GST control)
GABPA
  binding signal: 1.38 fold enrichment (6-mer frequency, TF over GST control)
ERG
  binding signal: 1.4 fold enrichment (6-mer frequency, TF over GST control)
ELF1
  binding signal: 1.43 fold enrichment (6-mer frequency, TF over GST control)
EHF
  binding signal: 1.51 fold enrichment (6-mer frequency, TF over GST control)
SPI1
  binding signal: 1.26 fold enrichment (6-mer frequency, TF over GST control)
SPIB
  binding signal: 1.3 fold enrichment (6-mer frequency, TF over GST control)
ELK3
  binding signal: 1.4 fold enrichment (6-mer frequency, TF over GST control)
FEV
  binding signal: 1.46 fold enrichment (6-mer frequency, TF over GST control)
ETV5
  binding signal: 1.41 fold enrichment (6-mer frequency, TF over GST control)
HSF1
  binding signal: 1.1 fold enrichment (6-mer frequency, TF over GST control)
SPIC
  binding signal: 1.24 fold enrichment (6-mer frequency, TF over GST control)
ELF4
  binding signal: 1.48 fold enrichment (6-mer frequency, TF over GST control)
ELK4
  binding signal: 1.39 fold enrichment (6-mer frequency, TF over GST control)
ETV2
  binding signal: 1.56 fold enrichment (6-mer frequency, TF over GST control)
ELF3
  binding signal: 1.37 fold enrichment (6-mer frequency, TF over GST control)
CRX
  binding signal: 1.13 fold enrichment (6-mer frequency, TF over GST control)
ETV1
  binding signal: 1.25 fold enrichment (6-mer frequency, TF over GST control)
